From PubChem BioAssay
Activity calls are given as the source filed them.

Columns and labels:
[1] = binders of probe aFSTL3 on microarray, primary screen, stem cell growth factor project, biochemical, small-molecule microarray, fluorescence 635/667 (AID 1064); conditions: higher = more signal;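 also: measures binding of the biotinylated anti-FSTL3 antibody to printed compounds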
[2] = binders from COS7 lysate, DM2A8 probe, primary screen, torsin A project, cell lysate, small-molecule microarray, fluorescence 635/667 (AID 1065); conditions: higher = more signal, COS7 lysate expressing mutant human TOR1A
[3] = binders of probe aFGF2 on microarray, primary screen, stem cell growth factor project, biochemical, small-molecule microarray, fluorescence 635/667 (AID 1067); conditions: higher = more signal;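 also: measures binding of biotinylated aFGF2 protein to printed compounds on slides; z-score merges feature fluorescence and signal-to-noise across triplicate slides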
[4] = binders of probe aFGF10 on microarray, primary screen, stem cell growth factor project, biochemical, small-molecule microarray, fluorescence 635/667 (AID 1071); conditions: higher = more signal;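 also: score merges 667 nm spot intensity and signal to noise from triplicate slides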
[5] = biological target: Neurogenic locus notch homolog protein 2 (Homo sapiens) (UniProt Q04721); assay: Notch2 binders on small-molecule microarrays, primary screen, biochemical, small-molecule microarray, 635 nm fluorescence, stem cell growth factors (AID 1073); conditions: Notch2 binding, higher = more signal
Chain of Neurogenic locus notch homolog protein 2 (Homo sapiens) (Q04721 whole entry, looked up, canonical isoform): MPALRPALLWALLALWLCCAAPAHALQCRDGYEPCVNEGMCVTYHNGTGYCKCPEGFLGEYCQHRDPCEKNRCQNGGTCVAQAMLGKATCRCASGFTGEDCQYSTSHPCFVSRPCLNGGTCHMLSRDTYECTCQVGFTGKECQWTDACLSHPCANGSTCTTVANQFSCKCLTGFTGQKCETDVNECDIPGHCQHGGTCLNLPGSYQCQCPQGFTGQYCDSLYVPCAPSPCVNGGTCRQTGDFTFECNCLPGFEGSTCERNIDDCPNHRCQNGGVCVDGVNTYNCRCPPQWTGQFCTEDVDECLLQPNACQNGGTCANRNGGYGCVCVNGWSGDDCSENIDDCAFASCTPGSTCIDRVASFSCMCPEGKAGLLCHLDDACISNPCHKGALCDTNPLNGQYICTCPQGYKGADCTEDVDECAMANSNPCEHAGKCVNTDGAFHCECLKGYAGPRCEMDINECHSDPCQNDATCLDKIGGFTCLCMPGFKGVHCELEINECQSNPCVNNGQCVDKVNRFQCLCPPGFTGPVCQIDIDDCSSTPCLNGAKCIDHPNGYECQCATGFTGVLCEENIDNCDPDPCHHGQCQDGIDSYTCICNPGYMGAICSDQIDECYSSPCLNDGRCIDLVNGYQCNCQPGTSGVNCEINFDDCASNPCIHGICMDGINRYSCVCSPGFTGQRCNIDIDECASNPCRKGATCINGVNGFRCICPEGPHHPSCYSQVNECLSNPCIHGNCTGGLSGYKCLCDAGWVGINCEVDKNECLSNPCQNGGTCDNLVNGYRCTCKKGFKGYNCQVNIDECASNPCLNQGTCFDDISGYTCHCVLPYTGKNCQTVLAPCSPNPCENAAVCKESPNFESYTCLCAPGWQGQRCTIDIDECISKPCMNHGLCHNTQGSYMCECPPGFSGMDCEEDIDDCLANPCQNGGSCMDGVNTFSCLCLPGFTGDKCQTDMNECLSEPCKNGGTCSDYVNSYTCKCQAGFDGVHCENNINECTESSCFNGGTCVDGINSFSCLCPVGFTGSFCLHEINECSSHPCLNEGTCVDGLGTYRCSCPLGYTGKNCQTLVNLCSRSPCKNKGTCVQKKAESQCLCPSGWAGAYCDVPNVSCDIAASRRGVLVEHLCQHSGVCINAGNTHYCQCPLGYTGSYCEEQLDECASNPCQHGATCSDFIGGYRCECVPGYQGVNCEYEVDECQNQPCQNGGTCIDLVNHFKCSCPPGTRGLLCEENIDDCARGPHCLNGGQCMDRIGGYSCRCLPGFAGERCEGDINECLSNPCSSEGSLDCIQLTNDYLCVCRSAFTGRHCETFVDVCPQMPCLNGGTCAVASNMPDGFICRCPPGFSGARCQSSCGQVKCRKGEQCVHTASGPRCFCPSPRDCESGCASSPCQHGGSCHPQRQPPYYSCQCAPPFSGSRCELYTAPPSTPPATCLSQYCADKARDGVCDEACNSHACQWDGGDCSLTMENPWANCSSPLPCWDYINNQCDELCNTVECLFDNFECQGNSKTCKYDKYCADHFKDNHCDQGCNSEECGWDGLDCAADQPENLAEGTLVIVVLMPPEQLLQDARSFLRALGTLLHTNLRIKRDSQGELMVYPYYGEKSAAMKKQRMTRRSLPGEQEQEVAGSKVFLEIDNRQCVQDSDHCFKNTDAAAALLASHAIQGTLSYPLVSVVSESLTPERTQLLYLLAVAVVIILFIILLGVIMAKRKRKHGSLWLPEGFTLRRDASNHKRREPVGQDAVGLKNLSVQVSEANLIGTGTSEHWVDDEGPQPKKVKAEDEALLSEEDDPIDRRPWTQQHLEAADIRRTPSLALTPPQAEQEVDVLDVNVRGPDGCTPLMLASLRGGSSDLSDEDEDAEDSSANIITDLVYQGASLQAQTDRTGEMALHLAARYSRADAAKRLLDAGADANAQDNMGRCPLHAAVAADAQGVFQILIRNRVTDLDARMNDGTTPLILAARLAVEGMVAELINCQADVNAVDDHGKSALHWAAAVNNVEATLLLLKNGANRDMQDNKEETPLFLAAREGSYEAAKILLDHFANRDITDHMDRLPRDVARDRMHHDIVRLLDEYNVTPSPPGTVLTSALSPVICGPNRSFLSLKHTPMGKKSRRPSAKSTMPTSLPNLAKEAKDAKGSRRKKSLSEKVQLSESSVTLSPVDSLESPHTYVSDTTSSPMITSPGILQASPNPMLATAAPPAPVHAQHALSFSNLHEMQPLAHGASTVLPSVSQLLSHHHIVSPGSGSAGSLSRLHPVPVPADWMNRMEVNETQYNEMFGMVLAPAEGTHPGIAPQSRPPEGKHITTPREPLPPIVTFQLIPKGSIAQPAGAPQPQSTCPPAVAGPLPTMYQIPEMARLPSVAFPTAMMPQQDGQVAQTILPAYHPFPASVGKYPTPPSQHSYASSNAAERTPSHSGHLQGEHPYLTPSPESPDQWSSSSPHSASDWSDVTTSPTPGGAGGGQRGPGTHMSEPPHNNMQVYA

[6] = biological target: Pro-neuregulin-1, membrane-bound isoform (Homo sapiens) (UniProt Q02297); assay: NRG1 binders on small-molecule microarrays, primary screen, psychiatric disease protein project, biochemical, small-molecule microarray, fluorescence 635/667 (AID 1075); conditions: NRG1 binding, 635 nm fluorescence, higher = more signal;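 also: score combines 667 nm spot fluorescence with signal to noise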
[7] = tested on: Neuregulin-1 EGF-like domain; assay: binders of neuregulin-1 EGF-like domain, primary screen, biochemical, small-molecule microarray, 635 nm fluorescence (AID 1081); conditions: small-molecule microarray binding, higher = more signal;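 also: binding of the protein to compounds printed on small-molecule microarray slides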
[8] = FRG1 promoter luciferase signal modulators, primary screen, FRG1 inhibition for FSHD, cell-based, C2C12 myotubes, firefly/Renilla luciferase, luminescence (AID 1084); conditions: higher = more signal, called active from +8 up or from −8 down
[9] = binders of probe aFST on microarray, primary screen, stem cell growth factor project, biochemical, small-molecule microarray, fluorescence 635/667 (AID 1086); conditions: higher = more signal;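 also: score merges 667 nm fluorescence with signal-to-noise of each printed compound spot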
[10] = binders of probe aHhip on microarray, primary screen, stem cell growth factor project, biochemical, small-molecule microarray, fluorescence 635/667 (AID 1087); conditions: higher = more signal;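 also: score merges spot fluorescence at 667nm with spot signal to noise ratio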
[11] = tested on: PRMT1 (protein arginine N-methyltransferase 1); assay: PRMT1 binders on small-molecule microarrays, primary screen, biochemical, small-molecule microarray, 635 nm fluorescence (AID 1088); conditions: small-molecule microarray binding, higher = more signal;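 also: binding of Prmt1 protein to compounds spotted on small-molecule microarray slides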
[12] = yeast growth modulation, basal conditions, primary screen, YJM789 clinical isolate, OD600, 24 h (AID 1089);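 also: growth of clinical yeast isolate S. cerevisiae YJM 789 seeded 1000 cells per well; test concentration not given here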; conditions: S. cerevisiae YJM789 growth, higher = more signal, called active from +8 up or from −8 down
[13] = fission yeast growth modulation, primary screen, strain 972, OD600, 24 h, no modulator (AID 1090);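 also: basal condition with compound alone and no growth modifier present; test concentration not given here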; conditions: S. pombe 972 growth, higher = more signal, called active from +8 up or from −8 down
[14] = S. cerevisiae growth modulation with rapamycin, primary screen, strain BY4716, OD600, 96 h (AID 1091); conditions: higher = more signal, called active from +8 up or from −8 down; also: test concentration not given here
[15] = biological target: Torsin-1A-interacting protein 2 (Homo sapiens) (UniProt Q8NFQ8); assay: LULL1 binders on small-molecule microarray, primary screen, cell lysate, human LULL1 lysate, 635/667 nm fluorescence (AID 1092); conditions: hLULL1 lysate binding, 635 nm fluorescence, higher = more signal;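 also: probe is lysate of COS7 cells overexpressing human LULL1; score merges per-feature 667 nm fluorescence with signal-to-noise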
[16] = E. coli growth modulation, two-sided OD650, primary screen, E. coli filamentation project, strain DRC41, 24 h (AID 1093); conditions: OD650, 24 h, higher = more signal, called active from +8 up or from −8 down;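 also: MC1000 strain lacking acrAB efflux and sulA so SOS filamentation is blocked; test concentration not given here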
[17] = small-molecule microarray binders of probe aLefty2, primary screen, biochemical, biotinylated probe, 635/667 nm fluorescence (AID 1094); conditions: higher = more signal;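 also: score merges spot fluorescence near 667 nm with spot signal-to-noise ratio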
[18] = tested on: Noggin (protein binding on small-molecule microarray); assay: Noggin binders on small-molecule microarray, primary screen, biochemical, 635/667 nm fluorescence (AID 1095); conditions: 635 nm fluorescence, higher = more signal;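 also: score merges 667 nm feature fluorescence with signal to noise over triplicate slides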
[19] = biological target: Neurogenic locus notch homolog protein 3 (Homo sapiens) (UniProt Q9UM47); assay: NOTCH3 binders on small-molecule microarray, primary screen, biochemical, 635/667 nm fluorescence (AID 1096); conditions: NOTCH3 binding, 635 nm fluorescence, higher = more signal
Chain of Neurogenic locus notch homolog protein 3 (Homo sapiens) (Q9UM47 whole entry, looked up): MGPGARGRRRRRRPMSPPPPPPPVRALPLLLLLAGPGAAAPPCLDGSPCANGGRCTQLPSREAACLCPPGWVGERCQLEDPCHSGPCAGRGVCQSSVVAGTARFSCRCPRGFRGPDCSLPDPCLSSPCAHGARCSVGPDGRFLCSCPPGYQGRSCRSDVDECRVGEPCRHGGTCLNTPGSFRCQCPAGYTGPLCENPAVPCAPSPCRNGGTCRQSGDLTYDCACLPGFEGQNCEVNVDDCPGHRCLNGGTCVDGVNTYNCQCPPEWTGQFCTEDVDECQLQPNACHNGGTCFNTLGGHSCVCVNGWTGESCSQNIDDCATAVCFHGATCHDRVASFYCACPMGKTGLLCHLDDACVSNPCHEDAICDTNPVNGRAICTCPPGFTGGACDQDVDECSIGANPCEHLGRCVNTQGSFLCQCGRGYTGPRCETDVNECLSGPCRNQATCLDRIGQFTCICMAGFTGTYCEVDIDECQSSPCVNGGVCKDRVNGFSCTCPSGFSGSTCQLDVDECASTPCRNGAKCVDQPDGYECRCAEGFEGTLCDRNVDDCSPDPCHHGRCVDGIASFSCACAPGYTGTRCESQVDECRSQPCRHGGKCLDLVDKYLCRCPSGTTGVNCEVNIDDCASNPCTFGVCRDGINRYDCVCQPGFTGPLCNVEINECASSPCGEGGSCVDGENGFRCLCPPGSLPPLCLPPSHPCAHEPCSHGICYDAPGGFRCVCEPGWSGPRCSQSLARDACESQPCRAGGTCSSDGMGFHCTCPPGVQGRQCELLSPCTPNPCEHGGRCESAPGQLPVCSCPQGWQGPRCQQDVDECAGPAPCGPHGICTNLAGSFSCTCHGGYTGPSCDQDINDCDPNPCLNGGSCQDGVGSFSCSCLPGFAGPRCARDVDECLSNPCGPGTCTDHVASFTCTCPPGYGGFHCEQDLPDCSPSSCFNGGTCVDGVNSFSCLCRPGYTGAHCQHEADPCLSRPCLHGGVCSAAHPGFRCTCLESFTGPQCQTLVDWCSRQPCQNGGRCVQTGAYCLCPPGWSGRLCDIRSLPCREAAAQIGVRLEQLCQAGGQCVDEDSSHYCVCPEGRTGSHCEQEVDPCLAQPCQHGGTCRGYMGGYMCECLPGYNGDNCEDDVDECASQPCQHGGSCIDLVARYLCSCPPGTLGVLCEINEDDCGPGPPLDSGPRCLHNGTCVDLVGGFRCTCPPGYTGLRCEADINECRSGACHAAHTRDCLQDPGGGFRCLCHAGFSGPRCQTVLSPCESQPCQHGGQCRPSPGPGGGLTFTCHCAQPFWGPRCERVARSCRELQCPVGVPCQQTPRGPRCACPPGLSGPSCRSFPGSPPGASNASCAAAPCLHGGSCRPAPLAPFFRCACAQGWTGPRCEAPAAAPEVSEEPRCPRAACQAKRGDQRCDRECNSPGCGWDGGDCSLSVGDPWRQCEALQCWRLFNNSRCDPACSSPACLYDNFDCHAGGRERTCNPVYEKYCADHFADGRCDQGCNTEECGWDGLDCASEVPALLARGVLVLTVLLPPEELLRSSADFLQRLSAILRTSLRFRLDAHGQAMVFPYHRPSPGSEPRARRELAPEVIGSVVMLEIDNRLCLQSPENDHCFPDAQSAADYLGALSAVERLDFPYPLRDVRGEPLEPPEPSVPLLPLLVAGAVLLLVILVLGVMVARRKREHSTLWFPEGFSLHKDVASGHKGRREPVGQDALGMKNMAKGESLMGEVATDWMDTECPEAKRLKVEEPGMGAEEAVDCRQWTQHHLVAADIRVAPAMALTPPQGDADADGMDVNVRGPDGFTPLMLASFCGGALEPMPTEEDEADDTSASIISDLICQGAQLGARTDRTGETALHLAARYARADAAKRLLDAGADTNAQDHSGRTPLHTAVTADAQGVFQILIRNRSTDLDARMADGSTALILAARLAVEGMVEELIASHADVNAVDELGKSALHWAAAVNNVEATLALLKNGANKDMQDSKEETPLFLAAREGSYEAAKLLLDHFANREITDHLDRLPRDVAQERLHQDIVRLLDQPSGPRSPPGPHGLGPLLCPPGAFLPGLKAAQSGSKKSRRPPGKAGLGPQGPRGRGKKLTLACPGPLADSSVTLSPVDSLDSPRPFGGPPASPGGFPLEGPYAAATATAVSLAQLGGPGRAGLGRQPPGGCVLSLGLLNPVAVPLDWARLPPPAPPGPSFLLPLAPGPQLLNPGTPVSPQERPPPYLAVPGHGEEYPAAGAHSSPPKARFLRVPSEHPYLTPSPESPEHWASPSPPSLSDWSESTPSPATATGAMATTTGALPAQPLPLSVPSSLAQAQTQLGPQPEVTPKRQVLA

[20] = small-molecule microarray binders of probe aEGFR, primary screen, biochemical, biotinylated probe, 635/667 nm fluorescence (AID 1097); conditions: higher = more signal;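 also: probe is a biotinylated anti-EGFR antibody binding compounds printed on slides; score combines fluorescence near 667 nm and signal to noise of each spot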

SMILES | composite z-score [1] | composite z-score [2] | composite z-score [3] | composite z-score [4] | composite z-score [5] | composite z-score [6] | composite z-score [7] | z-score [8] | composite z-score [9] | composite z-score [10] | composite z-score [11] | z-score [12] | z-score [13] | z-score [14] | composite z-score [15] | z-score [16] | composite z-score [17] | composite z-score [18] | composite z-score [19] | composite z-score [20]
CC(C)CON=C1C[C@@H](O)[C@@H](O)[C@@H]2[C@@H]3C(=O)N(C(C)(C)C)C(=O)[C@@H]3CC[C@@H]12 | -0.7 | 2.77 | -0.243 | -0.541 | -0.483 | -0.517 | 0.694 | 0.0071 (inactive) | -0.0117 | -0.303 | 1.37 | 0.118 (inactive) | -0.182 (inactive) | -0.147 (inactive) | -0.495 | 0.222 (inactive) | -0.317 | 1.02 | -0.269 | -0.0638
CC(C)(C)N1C(=O)[C@H]2[C@H]3[C@H](O)[C@H](O)CC(=NOC[C@@H](O)COCc4ccco4)[C@@H]3CC[C@H]2C1=O | 0.812 | 0.152 | -0.0193 | 0.112 | 0.0503 | -0.0263 | -0.214 | 0.528 (inactive) | -0.0115 | -0.0994 | -0.424 | -0.0093 (inactive) | 0.257 (inactive) | 0.498 (inactive) | -0.238 | 0.635 (inactive) | 0.16 | 0.0106 | -0.589 | -0.141
COC(=O)CC=C[C@@H](C)[C@@H](C=NOC[C@@H](C)[C@H](OCc1ccccc1)C(C)C)NS(=O)(=O)c1ccc(C)cc1 | -0.433 | 0.142 | -0.0633 | -0.0494 | -0.801 | -0.267 | -0.332 | 0.539 (inactive) | -0.0646 | -0.0003 | 0.123 | -0.161 (inactive) | 1.53 (inactive) | 0.227 (inactive) | 0.0335 | -1.42 (inactive) | -0.27 | 0.452 | -1.44 | -0.142
CC(CCN1CCCc2nc(C)c(C)cc21)=NO[C@H](C)c1cn([C@@H]2COC[C@H]2O)nn1 | -0.396 | 1.37 | -0.0788 | 0.359 | 0.6 | 0.0261 | 1.17 | 0.59 (inactive) | 0.3 | -0.195 | 1.16 | 1.17 (inactive) | 1.12 (inactive) | 0.468 (inactive) | 0.788 | 1.24 (inactive) | 0.13 | 0.566 | 0.676 | 0.187
CO[C@@H]1COC(=O)[C@H](CCSC)NC(=O)CC=C[C@@H](C)COC(=O)[C@@H]2CCCN2C(=O)CC=C[C@H]1C | -0.313 | 2.62 | -0.0659 | 0.571 | 0.84 | -0.483 | 0.926 | -0.813 (inactive) | 0.16 | -0.0618 | 0.888 | -0.0153 (inactive) | -1.33 (inactive) | -0.495 (inactive) | -0.389 | -0.135 (inactive) | -0.261 | 0.862 | 0.468 | -0.0675
